The values below come from PubChem BioAssay (NCI).

The panel holds about 83,000 compounds, 20% with a hit somewhere; the sample as a whole holds those more often.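 Step 1: grow cells in 96-well plates. Step 2: add test compound at a single concentration. Step 3: incubate 48 h. Step 4: record percent growth.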 Calls of active or inactive are those of the source. How the source made its calls: active means growth percent below 10; inactive means the rest.

The subject of the assay is HL-60(TB) leukemia. Nature of the assay: NCI-60 one-dose screen, 48 h (100 = growth as untreated, 0 = no growth, -100 = all killed). The settings on record: 10 µM unless noted.
`CCOC(=O)c1c(-c2ccc(C)cc2)c(C#N)c(=O)n(-c2cccc(C(F)(F)F)c2)c1N`: the growth is 102% (inactive). Then `CN1CCN(Cc2ccc(NC(=O)c3cncc(C#Cc4c(N)ncc5cc(F)ccc45)c3)cc2C(F)(F)F)CC1`, with -46.2% (active); and `O=C(/C=C/c1ccc[nH]1)c1ccc(-n2ccc(C(F)(F)F)n2)c(F)c1`, with -11.3% (active); and `O=C1/C(=C/c2cccc(F)c2)CN(C(=O)C(Cl)Cl)C/C1=C\c1cccc(F)c1`, with -41.6% (active). Next, `CC1=NC2=Nn3c(c4cnn(-c5ccccc5)c4n/c3=N\N)NN2C(c2ccccc2)=C1`: 106% (inactive). Consider `CCCC(C)c1ccc(OCCCCCCN2CCNCC2)cc1` (centres undefined), for which the growth was -44.9% (active). Next, `O=c1oc2ccccc2cc1-c1csc(N=Nc2c(O)[nH]c3ccc(Br)cc23)n1`: 106% (inactive). On to `C[C@]12CC[C@H]3[C@@H](CCC4=CC(=O)CC[C@@]43C)[C@@H]1CC[C@@H]2c1csc(N)n1`, for which the growth was 0.82% (active). `Cc1ccc(C(=O)c2ccccc2)c(C)c1`: the growth was 115% (inactive). Next, `C[C@]12CCc3c(ccc4cc(O)ccc34)[C@@H]1C[C@H](O)[C@@H]2O`: 132% (inactive). For the molecule `COc1cc(C2CC(c3ccc4c(c3)OCO4)=NN2C=O)cc(OC)c1OC` (centres undefined), the growth is 0.568% (active). With `[O-]c1c[n+](-c2ccc(Cl)cc2)no1`, the growth was 89.4% (inactive). Next, `CCOC(=O)c1sc(NC(=O)c2cc(OC)c(OC)c(OC)c2)nc1C`: 102% (inactive). Then `OCc1ccccn1`, with 102% (inactive).
